The record followed here is PubChem BioAssay.

Where “and” joins values, the source holds several entries; their conditions need not be identical. Equal values may be shown once. For some of these results: Potency and affinity values are given separately. Calls of active or inactive are those of the source. Unless noted, the rule behind the calls is not given here.

Assay [1] in a line: polyglutamine-triggered caspase-3 activation inhibitors, cell-based (AID 1583). As to conditions: polyglutamine-induced caspase-3 activation, cell assay; stronger effect = higher value;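 tested at 10 µM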.
A short description of assay [2]: suppressors of polyQ aggregation in yeast, 75Q-TubU reporter (AID 1593). As to conditions: Yeast 75Q polyglutamine aggregation reporter.
A short description of assay [3]: rescue of polyQ-huntingtin neuronal dysfunction in worms, whole organism, C. elegans mechanosensory neurons, N-terminal huntingtin (AID 1599). As to conditions: touch response, stronger effect = higher value.
A short description of assay [4]: inhibitors of mitochondrial cytochrome c release, biochemical, purified mitochondria (AID 1603).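 Note: mouse liver mitochondria challenged with calcium chloride; signal normalized to the plate average as 100%.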 As to conditions: stronger effect = lower value.
Assay [5] can be described thus: inhibitors of polyQ protein aggregation (AID 1604). As to conditions: polyglutamine-induced protein aggregation inhibition assay; stronger effect = higher value; tested at 2.5 µM.
A short description of assay [6]: enhancers of glutamate uptake in motor neurons, MN-1 cell line (AID 1612).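 Note: tested at 1 µM final; 0% = mean of DMSO vehicle wells on each plate; positive means more glutamate uptake than control and negative means less.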 As to conditions: MN-1 motor neuron cells, stronger effect = higher value.
The nature of assay [7]: suppressors of polyglutamine aggregation in yeast, 75Q-TubH (AID 1616). As to conditions: S. cerevisiae 75Q-TubH polyglutamine aggregation suppression; stronger effect = higher value.
A short description of assay [8]: hESC survival regulators, cell-based (AID 493140).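 Note: cells exposed to compounds for four days before counting.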 As to conditions: human embryonic stem cell survival screen; stronger effect = higher value.
The nature of assay [9]: Cy5 fluorescence interference with SSB-bound oligo, artefact control for HCV NS3 helicase inhibitor project, biochemical, NIH Clinical Collection, E. coli SSB (AID 743268).
Assay [10] concerns Hepatitis C virus NS3 helicase. The experiment in a line: HCV NS3 helicase inhibitors, primary screen, biochemical, fluorescence polarization, NIH Clinical Collection (AID 743270). As to conditions: NS3 helicase binding to Cy5-dT15 DNA, stronger effect = higher value, concentration not given here. (In general: In fluorescence polarisation assays a small probe gives low polarisation when free and higher when bound to something large.)

Assay [11] addresses Single-stranded DNA-binding protein (Escherichia coli (strain K12)) (UniProt P0AGE0). Kind of assay: E. coli SSB displacement from DNA, counter-screen for HCV NS3 helicase inhibitor project, biochemical, fluorescence polarization, NIH Clinical Collection (AID 743271; in the data active = inhibition above about 28%). As to conditions: stronger effect = higher value, concentration not given here.
Assay [12] is described as follows: fluorescence interference in NS3h assay format, artefact control for HCV NS3 helicase inhibitor project, biochemical, NIH Clinical Collection (AID 743272).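 Note: HCV NS3 helicase with a Cy5 labelled single stranded DNA probe.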 As to conditions: fluorescence interference counterscreen, stronger effect = lower value. Background: Counterscreens check selectivity or assay interference.
A short description of assay [13]: modulation of C. elegans fzo-1 (AID 1259413).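 Note: fzo-1 mutant C. elegans worms in liquid wells.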 As to conditions: C. elegans fzo-1 modulator screen, mean read-out; stronger effect = higher value.
Assay [14] is described as follows: viability rescue of complex I mutant cybrids, primary screen, cell-based, galactose medium, ATP luminescence (AID 1645843;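 active = z-score of at least 1.8 in each of two replicates, scored against plate mean and spread of sample wells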;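 note: positive z means more ATP and so rescue of galactose-driven cybrid death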). As to conditions: complex I mutant cybrid cells, 72 h, stronger effect = higher value.
For assay [15], the system named is F380Y/beta1. The experiment in a line: modulators of BK channel variants, profiling panel, selectivity assay, cell-based, U2OS BacMam, thallium flux, beta subunits (AID 1259406;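 active = thallium flux through the channel raised or lowered by more than 3 SD from vehicle-only wells, actives on both sides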;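 note: initial slope of Thallos dye fluorescence rise after thallium is added; log ratio against the mean of 0.3% DMSO vehicle wells on the same plate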). As to conditions: at 30 µM.
Assay [16] concerns F380Y/beta4. The description is as above. As to conditions: at 30 µM.
The subject of assay [17] is R275C/beta4. Described as above. As to conditions: at 30 µM.
Assay [18] deals with R275C/Slo1WT/beta2. The assay is described as above. As to conditions: at 30 µM.

Regarding `NS(=O)(=O)c1cc2c(cc1C(F)(F)F)NCNS2(=O)=O`, the results for the inhibition in [1], in assay [10] and in assay [11] were -8.77%, -3.18% (inactive) and -0.48% (inactive), respectively. For the same molecule, the score in assay [2] is 1.38. In addition, the rescue above control in assay [3] was -10.8. Also, the cytochrome c release ratio in assay [4] is 0.95. The inhibition of aggregation in [5] is 91.6%. Besides, the glutamate uptake change in [6] was -18.5%. The same molecule gave an aggregation suppression score in assay [7] of 1.31. Further, the survival in assay [8] is 23.1 (inactive). For the same molecule, the fluorescence ratio in assay [9] was 1.02 (inactive); in [12], 0.93 (inactive). Also, in assay [13], the mean signal is 224 (inactive). Further, the z-score in [14] is 1.47 (inactive). In addition, the log fold change Tl+ flux is 0.0232 (inactive) in [15], 0.0329 (inactive) in [16], 0.0202 (inactive) in assay [17] and 0.0133 (inactive) in assay [18].

For `CC(N=C(NC#N)Nc1ccncc1)C(C)(C)C` (centres undefined), the survival in assay [8] was 59.8 (inactive). The fluorescence ratio in assay [9] was 0.97 (inactive); in [12], 0.95 (inactive). Further, the inhibition – broadly, the relative decrease from the control value, in per cent – is -0.22% (inactive) in [10] and 1.97% (inactive) in assay [11]. In assay [13], the mean signal was 282 (inactive). Further, the z-score in [14] was 0.04 (inactive) and -0.155 (inactive) and 0.65 (inactive). The log fold change Tl+ flux is 0.0184 (inactive) in assay [15], 0.00227 (inactive) in assay [16], -0.0193 (inactive) in assay [17] and -0.0219 (inactive) in [18].

Take `CCN(CC)CCNC(=O)c1ccc(N)cc1`: the inhibition in [1] was -1.81%. Further, the score in assay [2] came out at 1.26. In assay [3], this molecule had a rescue above control of 9.03. In addition, in assay [4], the cytochrome c release ratio turned out to be 1.74. In addition, the inhibition of aggregation in assay [5] turned out to be 49.4%. The glutamate uptake change in assay [6] was -9.57%. The molecule also displayed an aggregation suppression score in assay [7] of 1.03. In assay [8], the survival was 12.9 (inactive). Also, the mean signal in assay [13] is 241 (inactive). For the same molecule, the z-score in [14] was 0.47 (inactive) and -0.57 (inactive) and 0.345 (inactive). Moreover, the log fold change Tl+ flux in assay [15] is 0.0223 (inactive); in [16], 0.0227 (inactive); in assay [17], -0.0764 (inactive); in [18], -0.03 (inactive).

On to `CN(C)CCOC(C)(c1ccccc1)c1ccccn1` (centres undefined), for which the results for the inhibition in assay [1], in [10] and in [11] were 9.79%, -0.4% (inactive) and -0.87% (inactive), respectively. For the same molecule, in assay [2], the score is 1.23. The same molecule displayed a rescue above control in [3] of -5.3. In [4], the cytochrome c release ratio worked out at 0.7. In addition, in assay [5], the inhibition of aggregation turned out to be 77%. Besides, the glutamate uptake change in assay [6] was found to be 7.08%. Also, the aggregation suppression score in assay [7] was 1.46. Also, the survival in [8] is 6.42 (inactive). Besides, the fluorescence ratio is 1.04 (inactive) in assay [9] and 1.06 (inactive) in assay [12]. Also, the mean signal in [13] is 230 (inactive). Besides, the z-score in [14] is 0.14 (inactive) and -0.05 (inactive) and 0.35 (inactive). In addition, the log fold change Tl+ flux in [15] was -0.0273 (inactive); in assay [16], 0.0181 (inactive); in assay [17], 0.0164 (inactive); in [18], 0.0279 (inactive).

On to `Cc1ccc(Cl)c(Nc2ccccc2C(=O)O)c1Cl`, for which the inhibition in assay [1] was 12.9%; in assay [10], 0.45% (inactive); in [11], -0.48% (inactive). This molecule also yielded a score in assay [2] of 0.67. For the same molecule, the rescue above control in [3] was 16.6. Also, in assay [4], the cytochrome c release ratio came to 1.42. Moreover, in [5], the inhibition of aggregation was 46.5%. Further, the glutamate uptake change in assay [6] is -15.8%. The molecule also had an aggregation suppression score in assay [7] of 0.94. Also, in [8], the survival was 16.6 (inactive). Also, the fluorescence ratio is 0.6 (active) in [9] and 1 (inactive) in assay [12]. For the same molecule, the mean signal in [13] is 249 (inactive). Further, the z-score in [14] was 2.05 (inactive) and 0.72 (inactive). Further, the log fold change Tl+ flux was 0.408 (active) in assay [15], 0.386 (active) in [16], 0.266 (active) in [17] and 0.0371 (inactive) in assay [18].
